Data from PubChem BioAssay (NCI).
“And” between values parts separate entries of the source, which are not always exact repeats. Equal values may be shown once. Compounds without any hit were thinned out: in the full panel of roughly 79,000, 15% have a hit. Where a structure was tested more than once in an assay, its records may differ in their call. The source made the active and inactive calls. Rule as the data show it: active = growth inhibition above about 70%; inactive = the rest.

Columns and labels:
[1] = NCI Yeast Anticancer Drug Screen. Data for the rad50 strain (AID 155);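 also: 0% = growth of vehicle-only cultures of the same strain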; details: S. cerevisiae rad50 strain growth inhibition, stronger effect = higher value
Summary of the method: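 Yeast carrying a defined DNA repair defect were exposed to test compounds, and growth was compared with vehicle-treated controls to give percent inhibition.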

[2] = NCI Yeast Anticancer Drug Screen. Data for the mec2-1 strain (AID 157); details: S. cerevisiae mec2-1 strain, stronger effect = higher value
Summary of the method: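 Compounds were applied to mec2-1 yeast cells. Their growth was then compared with that of vehicle-treated cultures to give growth inhibition.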

[3] = NCI Yeast Anticancer Drug Screen. Data for the sgs1 mgt1 strain (AID 161);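 also: 0% = growth of cultures given vehicle only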; details: S. cerevisiae sgs1 mgt1 strain, stronger effect = higher value
Summary of the method: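 Growth of a repair-deficient yeast mutant was monitored after compound treatment and expressed as inhibition relative to vehicle-treated cultures.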

[4] = NCI Yeast Anticancer Drug Screen. Data for the cln2 rad14 strain (AID 165);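 also: 0% = growth equal to vehicle treated cultures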; details: S. cerevisiae cln2 rad14 strain, stronger effect = higher value
Summary of the method: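 Strain: cln2 rad14 yeast, altered in cell cycle control and DNA damage repair. Read-out: growth inhibition vs vehicle.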

[5] = NCI Yeast Anticancer Drug Screen. Data for the bub3 strain (AID 167); details: S. cerevisiae bub3 mutant strain, stronger effect = higher value
Summary of the method: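 Compounds were applied to a genetically altered yeast strain carrying a cell-cycle control defect. Growth inhibition was scored against vehicle-treated controls.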

[6] = NCI Yeast Anticancer Drug Screen. Data for the mlh1 rad18 strain (AID 175); details: S. cerevisiae mlh1 rad18 strain growth inhibition, stronger effect = higher value
Summary of the method: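 A repair-deficient yeast strain is exposed to test compound, and growth is scored relative to vehicle-treated controls.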

[7] = at 5.0 µM (retest, dose inferred, filed as 0.5)
[8] = at 50.0 µM (retest, dose inferred, filed as 5.0)

## CCCCCCCCCCCC[N+](C)(C)C
[1]; [7]
  growth inhibition: -9% (inactive) and -3% (inactive) and 12% (inactive)
[1]; [8]
  growth inhibition: 98% (active) and 96% (active) and 99% (active)
[1]; at 50.0 µM
  growth inhibition: 49.9% (inactive) and 80.2% (active) and 39.5% (inactive)
[2]; [7]
  growth inhibition: -3% (inactive) and 0% (inactive) and 22% (inactive)
[2]; [8]
  growth inhibition: 99% (active) and 98% (active) and 100% (active)
[2]; at 50.0 µM
  growth inhibition: 53.3% (inactive) and 89.5% (active) and 92.2% (active)
[3]; [7]
  growth inhibition: -8% (inactive) and -3% (inactive) and 49% (inactive)
[3]; [8]
  growth inhibition: 98% (active) and 97% (active) and 99% (active)
[3]; at 50.0 µM
  growth inhibition: 49% (inactive) and 92.5% (active) and 48.6% (inactive)
[4]; [7]
  growth inhibition: 3% (inactive) and -1% (inactive) and 2% (inactive)
[4]; [8]
  growth inhibition: 97% (active) and 96% (active) and 99% (active)
[4]; at 50.0 µM
  growth inhibition: 71.8% (active) and -21.6% (inactive) and 66.2% (inactive)
[5]; [7]
  growth inhibition: 14% (inactive) and 9% (inactive) and 18% (inactive)
[5]; [8]
  growth inhibition: 95% (active) and 98% (active) and 100% (active)
[5]; at 50.0 µM
  growth inhibition: 57.2% (inactive) and 82.1% (active) and 97.2% (active)
[6]; [7]
  growth inhibition: -4% (inactive) and -5% (inactive) and 4% (inactive)
[6]; [8]
  growth inhibition: 96% (active) and 95% (active) and 99% (active)
[6]; at 50.0 µM
  growth inhibition: 83.3% (active) and 91% (active) and 80.5% (active)
